# Test results: the supplement of paper PMC7765376
# The full ranking holds about 1,500 compounds; the median of “Excess HSA synergy score (sum over dose matrix of excess over highest single agent)” is about 43, and the lowest 2% start at about -900. Shown is part of a subset that was picked to be rich in the lowest values.
# Tested on: PEO-1
# Experiment: Excess HSA synergy score (sum over dose matrix of excess over highest single agent) (score (summed % response)); higher = less synergy / more antagonism (negative = synergy)
# Conditions: 72 h, read-out: viability/apoptosis luminescence (CellTiter-Glo or Caspase3-Glo / not stated per table)
# [1] = matrix design: 6x6, 5-fold dilutions (primary screen)
# [2] = matrix design: 10x10, 9-step dilutions (confirmatory)
Compound,Excess HSA synergy score [1],Excess HSA synergy score [2]
N#CC1(c2cccc(C(=O)Nc3cc(Oc4ccc5nc(NC(=O)C6CC6)sc5n4)ccc3F)c2Cl)CC1 [Takeda-6d] + CC[C@H](NC(=O)[C@H](C)NC)C(=O)N1C[C@@H](O)C[C@H]1Cc1c(-c2[nH]c3cc(F)ccc3c2C[C@@H]2C[C@H](O)CN2C(=O)[C@H](CC)NC(=O)[C@H](C)NC)[nH]c2cc(F)ccc12 [Birinapant],135,–
O=c1ccn(C2OC(CO)C(O)C2F)c(=O)[nH]1 (stereo not given) + CC[C@H](NC(=O)[C@H](C)NC)C(=O)N1C[C@@H](O)C[C@H]1Cc1c(-c2[nH]c3cc(F)ccc3c2C[C@@H]2C[C@H](O)CN2C(=O)[C@H](CC)NC(=O)[C@H](C)NC)[nH]c2cc(F)ccc12 [Birinapant],232,–
COc1cccc2nc(-c3cccs3)nc(NN3C(=O)C=C(C)C3=O)c12 + CC[C@H](NC(=O)[C@H](C)NC)C(=O)N1C[C@@H](O)C[C@H]1Cc1c(-c2[nH]c3cc(F)ccc3c2C[C@@H]2C[C@H](O)CN2C(=O)[C@H](CC)NC(=O)[C@H](C)NC)[nH]c2cc(F)ccc12 [Birinapant],-105,-1130
C/C=C1\NC(=O)[C@H]2CSSCC/C=C/[C@H](CC(=O)N[C@H](C(C)C)C(=O)N2)OC(=O)[C@H](C(C)C)NC1=O [Romidepsin] + CC[C@H](NC(=O)[C@H](C)NC)C(=O)N1C[C@@H](O)C[C@H]1Cc1c(-c2[nH]c3cc(F)ccc3c2C[C@@H]2C[C@H](O)CN2C(=O)[C@H](CC)NC(=O)[C@H](C)NC)[nH]c2cc(F)ccc12 [Birinapant],-212,-1300
O=C(Nc1nc2cccc(-c3ccc(CN4CCS(=O)(=O)CC4)cc3)n2n1)C1CC1 [Filgotinib] + CC[C@H](NC(=O)[C@H](C)NC)C(=O)N1C[C@@H](O)C[C@H]1Cc1c(-c2[nH]c3cc(F)ccc3c2C[C@@H]2C[C@H](O)CN2C(=O)[C@H](CC)NC(=O)[C@H](C)NC)[nH]c2cc(F)ccc12 [Birinapant],94.7,–
COc1cccc2c(NCc3ccccc3)nc(-n3c(N)nc4ccccc43)nc12 + CC[C@H](NC(=O)[C@H](C)NC)C(=O)N1C[C@@H](O)C[C@H]1Cc1c(-c2[nH]c3cc(F)ccc3c2C[C@@H]2C[C@H](O)CN2C(=O)[C@H](CC)NC(=O)[C@H](C)NC)[nH]c2cc(F)ccc12 [Birinapant],17,–
NS(=O)(=O)OC[C@@H]1C[C@@H](n2ccc3c(N[C@H]4CCc5ccccc54)ncnc32)C[C@@H]1O + CC[C@H](NC(=O)[C@H](C)NC)C(=O)N1C[C@@H](O)C[C@H]1Cc1c(-c2[nH]c3cc(F)ccc3c2C[C@@H]2C[C@H](O)CN2C(=O)[C@H](CC)NC(=O)[C@H](C)NC)[nH]c2cc(F)ccc12 [Birinapant],-120,-1280
CN1C(=O)C(Cc2c[nH]c3ccccc23)NC1=S (stereo not given) [Necrostatin-1] + CC[C@H](NC(=O)[C@H](C)NC)C(=O)N1C[C@@H](O)C[C@H]1Cc1c(-c2[nH]c3cc(F)ccc3c2C[C@@H]2C[C@H](O)CN2C(=O)[C@H](CC)NC(=O)[C@H](C)NC)[nH]c2cc(F)ccc12 [Birinapant],340,–
Cc1cc(Nc2cc(CN3CCOCC3)c3nc(C)c(Cc4ccc(Cl)cc4F)n3n2)n[nH]1 [Gandotinib] + CC[C@H](NC(=O)[C@H](C)NC)C(=O)N1C[C@@H](O)C[C@H]1Cc1c(-c2[nH]c3cc(F)ccc3c2C[C@@H]2C[C@H](O)CN2C(=O)[C@H](CC)NC(=O)[C@H](C)NC)[nH]c2cc(F)ccc12 [Birinapant],66.5,–
COc1cc(C(C)=O)ccc1OCCCN1CCC(c2noc3cc(F)ccc23)CC1 [Iloperidone] + CC[C@H](NC(=O)[C@H](C)NC)C(=O)N1C[C@@H](O)C[C@H]1Cc1c(-c2[nH]c3cc(F)ccc3c2C[C@@H]2C[C@H](O)CN2C(=O)[C@H](CC)NC(=O)[C@H](C)NC)[nH]c2cc(F)ccc12 [Birinapant],75,–
Cc1c(CN2CCN(S(C)(=O)=O)CC2)sc2c(N3CCOCC3)nc(-c3cnc(N)nc3)nc12 + CC[C@H](NC(=O)[C@H](C)NC)C(=O)N1C[C@@H](O)C[C@H]1Cc1c(-c2[nH]c3cc(F)ccc3c2C[C@@H]2C[C@H](O)CN2C(=O)[C@H](CC)NC(=O)[C@H](C)NC)[nH]c2cc(F)ccc12 [Birinapant],87.6,–
Clc1ccc(-c2nc3sccn3c2/C=N/OCc2ccc(Cl)c(Cl)c2)cc1 + CC[C@H](NC(=O)[C@H](C)NC)C(=O)N1C[C@@H](O)C[C@H]1Cc1c(-c2[nH]c3cc(F)ccc3c2C[C@@H]2C[C@H](O)CN2C(=O)[C@H](CC)NC(=O)[C@H](C)NC)[nH]c2cc(F)ccc12 [Birinapant],56.2,–
COc1ccc(-c2c(-c3ccc(O)cc3O)n[nH]c2C)cc1 + CC[C@H](NC(=O)[C@H](C)NC)C(=O)N1C[C@@H](O)C[C@H]1Cc1c(-c2[nH]c3cc(F)ccc3c2C[C@@H]2C[C@H](O)CN2C(=O)[C@H](CC)NC(=O)[C@H](C)NC)[nH]c2cc(F)ccc12 [Birinapant],59.5,–
CN1CCCN=C1/C=C/c1cccs1 [Pyrantel pamoate] + CC[C@H](NC(=O)[C@H](C)NC)C(=O)N1C[C@@H](O)C[C@H]1Cc1c(-c2[nH]c3cc(F)ccc3c2C[C@@H]2C[C@H](O)CN2C(=O)[C@H](CC)NC(=O)[C@H](C)NC)[nH]c2cc(F)ccc12 [Birinapant],18.2,–
COCC[n+]1c2c(n(Cc3cnccn3)c1C)C(=O)c1ccccc1C2=O [Sepantronium bromide] + CC[C@H](NC(=O)[C@H](C)NC)C(=O)N1C[C@@H](O)C[C@H]1Cc1c(-c2[nH]c3cc(F)ccc3c2C[C@@H]2C[C@H](O)CN2C(=O)[C@H](CC)NC(=O)[C@H](C)NC)[nH]c2cc(F)ccc12 [Birinapant],55.3,281
CCCCCNC(=O)N1CCC(CN(Cc2ccc(Cl)cc2)Cc2ccc([N+](=O)[O-])s2)C1 (stereo not given) + CC[C@H](NC(=O)[C@H](C)NC)C(=O)N1C[C@@H](O)C[C@H]1Cc1c(-c2[nH]c3cc(F)ccc3c2C[C@@H]2C[C@H](O)CN2C(=O)[C@H](CC)NC(=O)[C@H](C)NC)[nH]c2cc(F)ccc12 [Birinapant],-0.0169,–
